# Source: PubChem (National Center for Advancing Translational Sciences (NCATS))
# PTHR1 agonist – qHTS for PTHR1 Agonists: Primary Screen; Parathyroid hormone/parathyroid hormone-related peptide receptor (Homo sapiens), Q03431; HEK293 GP2 PTHR1 cells, GloSensor cAMP luminescence, 1 h; Potency, µM (doses to about 115 µM), inactives show at the top dose activation, usual class: activators; 410,000 tested, 0.075% active; AID 743266, 2014; also: potency is read from the fitted curve at half-maximal effect; nearly all actives have a fitted effect of over 55% in size
#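 HEK-293-derived GP2 cells expressing PTHR1 and a GloSensor cAMP reporter, 3,000/well, plated overnight, given luciferin plus IBMX (each 0.5 mM as added) for 1 h at 37 °C, then compound for 1 h at 37 °C. Luminescence was read after 15 min at room temperature.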
# TRHR enhancer – qHTS for Small Molecule Agonists and Allosteric Enhancers of Human TRH Receptor: Primary Screen for Enhancers | enhancement, % at 2 µM | Thyrotropin-releasing hormone receptor (Homo sapiens), P34981 | TRHR cells, fluo-8 calcium fluorescence, EC20 TRH enhancement | 360,000 tested, 0.66% active; in the data active = enhancement above about 30%; also: 0% is about no effect
#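 Enhancer read-out: after compound pinning and an initial kinetic agonist-mode read, an EC20 of TRH (10 nM final) was injected and fluo-8 calcium signal (Ex 480/Em 530) followed at 1 s/cycle for 100 cycles in TRHR-expressing cells.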
# GLP1R cytotox – qHTS of GLP-1 Receptor Inverse Agonists: Cytotox Screen; HEK293 cAMP-luciferase reporter cells, luminescence, 24 h; Potency, µM (top dose mostly 38.3 µM), without a hit: top-dose activity change, negative = inhibition, actives largely listed as inhibitors; 410,000 tested, 0.13% active;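 also: loss of luciferase light is scored as toxicity; potency is read from the fitted curve at half-maximal effect; % is scaled to controls: 0 for no effect and ±100 for the full control effect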
#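 Compound-treated cells are incubated 24 hr at 37 deg C under 5% CO2 after a 12 hour attachment period, then luciferase detection reagent is added and luminescence is measured following 12 min at room temperature; lowered signal indicates toxicity.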
# GLP-1R agonist – qHTS of GLP-1 Receptor Agonists; Glucagon-like peptide 1 receptor (Homo sapiens), P43220; HEK293 GLP-1R CRE-luciferase, luminescence, 4-6 h; cells express a hypersensitive GLP-1R form; Potency, µM (series often up to 45.6 µM), for the others: at the top dose activation, actives largely listed as activators; 380,000 tested, 0.007% active; AID 624172, 2012; also: potency is read from the fitted curve at half-maximal effect; % of control where 0% means no effect
# Target sequence (P43220 whole entry, looked up): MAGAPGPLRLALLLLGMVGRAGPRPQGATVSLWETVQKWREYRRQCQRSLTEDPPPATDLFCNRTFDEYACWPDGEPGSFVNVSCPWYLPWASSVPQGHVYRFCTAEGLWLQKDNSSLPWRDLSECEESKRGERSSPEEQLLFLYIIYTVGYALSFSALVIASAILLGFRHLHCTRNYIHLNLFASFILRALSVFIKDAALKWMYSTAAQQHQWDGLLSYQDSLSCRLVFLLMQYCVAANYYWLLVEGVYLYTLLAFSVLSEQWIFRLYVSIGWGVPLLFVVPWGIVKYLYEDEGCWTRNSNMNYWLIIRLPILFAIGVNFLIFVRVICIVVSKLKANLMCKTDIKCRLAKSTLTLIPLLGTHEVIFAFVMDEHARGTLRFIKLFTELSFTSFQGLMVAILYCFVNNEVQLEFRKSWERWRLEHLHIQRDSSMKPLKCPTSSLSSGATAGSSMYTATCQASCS
# TRHR ag – qHTS for Small Molecule Agonists and Allosteric Enhancers of Human TRH Receptor: Primary Screen for Agonists; TRHR cells, calcium flux fluo-8, FDSS agonist mode; activation, % at 2 µM; 360,000 tested, 0.18% active; AID 493084, 2011; in the data active = activation above about 30%; also: 0% is about no effect
#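 Fluo-8-loaded TRHR cells; 10 s baseline, compound added, kinetic Ca2+ fluorescence read 1/s, agonist mode.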
# GLP-1R inv ag – qHTS of GLP-1 Receptor Inverse Agonists (Inhibition Mode); AID 624417, 2012; HEK293 GLP-1R CRE-luciferase, luminescence, 24 h; GLP-1R form is constitutively active; 410,000 tested, 1.6% active; Glucagon-like peptide 1 receptor (Homo sapiens), P43220; Potency, µM (top dose mostly 38.3 µM), inactives show at the top dose activity change, negative = inhibition, hits mostly inhibitors; also: potency is read from the fitted curve at half-maximal effect; % is scaled to controls: 0 for no effect and ±100 for the full control effect; nearly all actives have a fitted effect of over 55% in size
#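 Stable HEK293 clone (constitutively active GLP-1R + cAMP-response luciferase); 200 cells/uL plated, 12 h pre-culture, compound 24 hr, 37 deg C/5% CO2; detection reagent 12 min RT; luminescence.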
# The depositor's hits bear a star; i = inactive; ? = inconclusive; . = no result given; [ ] = another dose, or the depositor's remark. A selection: hits, their analogues and other compounds. The true share with any hit is near 2.4%. Unless noted, calls follow the shape of the dose curve; as a rule, active = well fitted curve in the direction sought with a large enough effect; inconclusive = small, poorly fitted or top-dose-only effect, or another doubt; inactive = no such curve, though single readings can be large; an effect the other way counts as inactive or inconclusive.
SMILES,PTHR1 agonist,TRHR enhancer,GLP1R cytotox,GLP-1R agonist,TRHR ag,GLP-1R inv ag
COc1ccc(Sc2nc3ccccc3n3c(C(F)(F)F)nnc23)cc1,i,6,5%,-12%,1,0%
Oc1c(CN2CCc3ccccc3C2)cc(Cl)c2cccnc12,22µM*,11,?,-2%,1,?
CCC1CCCCN1C(=S)NC(=O)c1ccc(F)c(S(=O)(=O)N2CCOCC2)c1 (configuration not stated),-12%,-4,-30%,5%,0,?
OC(c1ccccc1)(c1ccc(F)cc1)C(c1ccccc1)N1CCOCC1 (configuration not stated),-16%[57.5 µM],-10,-32%,-12%,0,7.9µM*
COc1ccc(CN2CCC(CO)(Cc3ccccc3C(F)(F)F)CC2)c(F)c1,-79%,-4,?,-2%,0,8.9µM*
Cn1nnnc1SCCNCc1ccccc1OCc1ccccc1Cl,-20%,-6,?,17%,0,?
CCOC(=O)N1CCN(C(=O)Cn2nc(-c3ccc(Cl)cc3)ccc2=O)CC1,-10%,-3,-11%,-4%,-1,?
Cc1ccc(-n2nc3ccc(NC(=O)COc4ccccc4)cc3n2)cc1Cl,i,3,-8%,.,-1,3%
Oc1c(I)cc(Cl)c2cccnc12,-64%,8,?,4%,0,?
Cc1ccc(-n2nnnc2SCC(=O)Nc2ccc(N3CCN(C)CC3)cc2)c(C)c1,-23%,-3,-16%,12%,-1,3.5µM*
Cc1cccc(NC(=O)c2ccc3c(c2)OCCO3)n1,-66%,-3,-2%,-2%,-1,?
COc1ccc(CCN(C(=O)C(F)(F)F)C(C(=O)NC2CCCCC2)c2cccs2)cc1 (configuration not stated),i,-2,-4%,5%,0,6.3µM*
Nc1nonc1-n1nnc(C(=O)N/N=C/c2cc(Br)ccc2O)c1CNc1ccccc1,i,-7,5%,0%,2,-4%
c1ccc(-c2csc(Nc3ccccn3)n2)cc1,-92%,4,-11%,17%,-1,10µM*
CCc1ccc2oc(C(=O)Nc3cccc(C(F)(F)F)c3)cc(=O)c2c1,i,45*,-3%,.,0,0%
COC(=O)c1cn(NC(=O)c2cc([N+](=O)[O-])ccc2F)c(=O)c2ccccc12,-11%,0,-6%,1%,0,1.6µM*
CCCCN1CC(COCc2ccccc2)Oc2cccc(OCc3ccc(OC)cc3)c2S1(=O)=O (configuration not stated),-31%,.,3%,-6%,.,?
C=CCc1ccc(O)c(-c2cc(CC=C)ccc2O)c1,-58%,-5,-3%,2%,0,11µM*
O=C1c2ccc(-c3ccc(F)cc3OCc3ccccc3)cc2S(=O)(=O)c2cccc(C(=O)N3CCCC3)c21,-12%,1,2%,2%,0,-8%
Cc1c(C)c2cccnc2c2ncccc12,?,9,0.89µM*,2%,-1,?
COc1cc(C2C(C#N)=C(N)Oc3n[nH]c(-c4cccnc4)c32)cc(Br)c1O (configuration not stated),i,7,-27%,-3%,0,19%
Cn1c(CCC(=O)Nc2ccc(F)cc2)nc2cc(S(=O)(=O)N3CCOCC3)ccc21,-18%,1,1%,10%,0,-3%
Cc1ccc(NC(=O)c2c(C)oc3ncn(CC(C)C)c(=O)c23)nc1,-4%,31*,7%,.,-2,9%
Cc1ccccc1C(=O)N/N=C1\SCC(=O)N1Cc1ccco1,i,37*,8%,8%,0,4%
N#C/C(=C\c1coc2ccc(O)cc2c1=O)C(=O)Nc1nc2ccccc2s1,-2%,16,-13%,0%,74*,-19%
SMILES,PTHR1 agonist,TRHR enhancer,GLP1R cytotox,GLP-1R agonist,TRHR ag,GLP-1R inv ag
O=C(N/N=C/c1ccccc1)c1sccc1OCc1ccc(F)cc1,-36%[57.5 µM],0,-20%,11%,0,8.9µM*
COc1cc(CNCc2ccc(C(=O)O)cc2)ccc1OCc1ccc(F)cc1,?,0,-7%,7%,0,24%
COc1ccc(-c2nc3ccccc3nc2-c2ccccc2)cc1,i,9,0%,29%,0,?
Oc1cncc(-c2cccnc2)c1,i,31*,4%,-4%,1,9%
O=C(c1cc2c(s1)-c1ccccc1OC2)N1CCN(c2ccccc2F)CC1,-56%,3,2%,.,0,5%
Cn1c(=O)c(NCCc2ccccc2)c2c3c(cccc31)C(=O)c1ccccc1-2,-2%[57.5 µM],-18,257%,8%,175*,?
O=S(=O)(NCC(c1ccco1)N1CCN(c2ccc(F)cc2)CC1)c1ccc(F)cc1 (configuration not stated),i,0,9%,2%,0,10µM*
CCOC(=O)CN1C(=O)S/C(=C/c2ccc(N3CCCCC3)o2)C1=O,i,-1,-16%,7%,22,21%
COc1ccc(/C=C/C(=O)NCC(=O)N/N=C(/C)c2ccco2)cc1,i,1,5%,-3%,0,-3%
O=C(C1CCN(S(=O)(=O)c2ccccc2)CC1)N1CCc2ccccc21,-25%,60*,5%,4%,247*,-16%
C=CCn1c(C2CC2)n[nH]c1=S,i,6,-12%,8%,0,19%
O=C(NC(=S)NNC(=O)c1cccs1)c1ccccc1,i,-4,-12%,0%,6,18%
CCCCCCCCC[n+]1cccc2c3ccccc3ccc21,-89%[57.5 µM],-6,?,-13%,0,10µM*
COc1cc2nc(N3CCNCC3)nc(N)c2cc1OC,-13%,6,?,-6%,1,-15%
COc1ccc(CC(=O)N2N=C(c3ccncc3)CC2(O)C(F)(F)F)cc1 (configuration not stated),-18%,-1,?,22%,-1,?
